From PubChem
This is a sample that favours compounds with a hit; in the whole collection about 7.4% have one here.
SMN2 splice enh: SMN2 splice variant enhancement. HEK293 SMN2-luciferase splicing reporter, luminescence, 30-36 h. Potency, µM (series often up to 46.1 µM), for inactives: at the highest dose activity change, positive = activation, usual class: activators. hit rate 2.8% among 210,000; note: % of control where 0% means no effect; nearly all actives have a fitted effect of over 55% in size
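HEK293 cells carry an SMN2 […]–luciferase reporter in which exon 7 inclusion puts luciferase in frame. Cells were plated 10-12 h before compound addition, then incubated 30-36 h at 37C. ONE-Glo luminescence was read; sodium butyrate at 4.5 mM final served as control.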
NPC1 prom act: activators of NPC1 promoter; Huh7 NPC1 promoter luciferase reporter, 24 h; Potency, µM (top dose mostly 9.22 µM), without a hit: top-dose activation, most hits filed as activators; hit rate 2.4% among 320,000; note: % of control where 0% means no effect; nearly all actives have a fitted effect of over 60% in size
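Huh7 reporter cells (NPC1 promoter driving luciferase) are dosed with compound for 24 h at 37 °C, 5% CO2; luciferase detection reagent is then added and luminescence measured after 10 min at ambient temperature.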
FLuc counter: inhibits or activates purified firefly luciferase, miR-21 counter-screen. P08659. purified FLuc, Km substrates, luminescence inhibition. Potency, µM (titrated, usually from 57.5 µM), without a hit: at the top dose activity change, negative = inhibition, hits mostly inhibitors. hit rate 6.9% among 360,000. AID 588342;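 note: plate controls were vehicle for no effect and reference inhibitor for full effect; nearly all actives have a fitted effect of over 55% in size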
Target sequence (P08659 whole entry, looked up): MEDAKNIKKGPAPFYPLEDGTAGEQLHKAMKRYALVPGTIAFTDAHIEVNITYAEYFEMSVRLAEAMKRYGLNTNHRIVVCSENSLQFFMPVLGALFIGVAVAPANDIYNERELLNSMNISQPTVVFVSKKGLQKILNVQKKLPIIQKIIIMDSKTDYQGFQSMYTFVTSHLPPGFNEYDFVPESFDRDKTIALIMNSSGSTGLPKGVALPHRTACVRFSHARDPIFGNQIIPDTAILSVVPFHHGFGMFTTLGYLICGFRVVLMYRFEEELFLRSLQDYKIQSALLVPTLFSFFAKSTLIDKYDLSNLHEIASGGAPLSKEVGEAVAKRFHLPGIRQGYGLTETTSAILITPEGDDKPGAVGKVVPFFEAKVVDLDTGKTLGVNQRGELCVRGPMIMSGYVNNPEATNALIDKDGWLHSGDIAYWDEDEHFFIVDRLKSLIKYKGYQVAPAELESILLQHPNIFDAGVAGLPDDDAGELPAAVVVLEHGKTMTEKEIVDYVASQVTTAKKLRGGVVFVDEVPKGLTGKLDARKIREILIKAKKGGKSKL
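Purified P. pyralis luciferase, 10 nM final, with Km-level 10 uM D-luciferin and 10 uM ATP in 50 mM Tris acetate pH 7.5, 10 mM Mg acetate, 0.01% Tween-20, 0.05% BSA; 6-point qHTS titration about 60 µM downward; luminescence read.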
Luc counter: counter-screen: inhibitors of Kinase-Glo firefly luciferase; Kinase-Glo luciferase, ATP luminescence, 8 min; Potency, µM (top dose mostly 38.3 µM), for the others: at the highest dose activity change, negative = inhibition, actives largely listed as inhibitors; hit rate 0.28% among 200,000; AID 1379; note: % is set by controls: 0 for no effect and ±100 for the full control effect; nearly all actives have a fitted effect of over 60% in size
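Light output from Kinase-Glo luciferase with luciferin and 10 uM ATP in 50 mM imidazole pH 7.2, KCl, MgCl2, Tween 20, BSA; compound pin-delivered, 8-min ambient incubation, then luminescence read.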
ELG1 genotox: induces genotoxicity in HEK293T cells with luciferase-tagged ELG1. hit rate 1.3% among 330,000. AID 504466. HEK293T ELG1-luciferase reporter, luminescence, 16 h. Potency, µM (series often up to 46 µM), for inactives: at the highest dose activity change, positive = activation, actives largely listed as activators; note: % of control where 0% means no effect; nearly all actives have a fitted effect of over 60% in size
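Cells (2,000/well) expressing the ELG1-luciferase fusion are dosed by pin tool and kept 16 hr at 37 °C, 5% CO2. Signal comes from ONE-Glo luciferase reagent after 30 min at room temperature.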
Rab9 promoter act: activators of Rab9 promoter; Huh7 Rab9 promoter-luciferase reporter, luminescence, 24 h; Potency, µM (highest dose often 9.22 µM), without a hit: at the highest dose activation, negative = inhibition, actives largely listed as activators; hit rate 2.8% among 320,000; note: % of control where 0% means no effect; nearly all actives have a fitted effect of over 60% in size
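Luminescence from Amplite-detected luciferase (10 minutes, ambient) reports Rab9 promoter activation. Before that, stable Rab9-luciferase Huh7 cells (1500/well, reduced-serum OP-MEM I plus 10% FBS) were exposed to compound for 24 hours at 37C.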
The depositor's hits bear a star; ? = inconclusive; . = not tested or not shown; [ ] = another dose, or the depositor's remark. Calls come from the whole dose curve; as a rule, active = well fitted curve in the direction sought with a large enough effect; inconclusive = small, poorly fitted or top-dose-only effect, or another doubt; inactive = no such curve, though single readings can be large; an effect the other way counts as inactive or inconclusive. Potency is the fitted concentration of half-maximal effect.

SMILES	SMN2 splice enh	NPC1 prom act	FLuc counter	Luc counter	ELG1 genotox	Rab9 promoter act
CCOc1cccc2cc(-c3nc4ccc(C(=O)O)cc4[nH]3)c(=O)oc12	.	?	0.38µM*	.	.	?
COC(=O)c1ccc(COn2nnc3ccccc32)cc1	13µM*	1.1µM*	6.7µM*	-14%	?	1µM*
O=C(/C=C/c1ccco1)NC(=S)Nc1ccccc1O	?	?	?	-1%	13%	4µM*
COc1ccc(NC(=O)c2c(Cl)n(C)c3ccccc23)cc1	?	28%	9.5µM*	2%	17%	28%
CC(=O)c1cccc(NC(=O)CSc2nc(=O)n(Cc3ccco3)c3c2CCC3)c1	.	.	-11%	.	.	.
Cc1cc(NC(=O)CC2CCCC2)ccc1Br	.	-30%	19µM*	.	?	?
CCOc1ccc2nc(N3CCC(C(=O)Nc4c(C)cccc4C)CC3)sc2c1	-4%	.	-13%	.	.	.
CCCCn1c(SCC(=O)c2ccccc2)nc2c(sc3ccccc32)c1=O	.	.	-5%	.	.	.
S=C(NCCc1ccccc1)NCCc1ccccc1	13µM*	4.5µM*	15µM*	-6%	?	4.5µM*
Cc1cccc(NC(=O)C(=O)C2C(=O)Nc3ccccc32)c1 (stereo not given)	.	21%	15µM*	.	4%	18%
CCOC(=O)Cc1csc(N/N=C/c2ccc(Cl)cc2)n1	.	13%	?	.	5%	15%
COc1ccc(/C=C/C(=O)CCC(=O)O)cc1	.	?	6.7µM*	-2%	9%	2.8µM*
Cc1ccc(COc2ccc(/C=N/O)cc2)cc1	10µM*	?	5.4µM*	-5%	?	1.3µM*
O=C(N/N=C/c1cccs1)c1ccc2nc[nH]c2c1	0%	23%	?	-3%	?	25%
Cc1cc(C2=NNC(=NC3CC3)SC2)c(C)n1-c1c(C)n(C)n(-c2ccccc2)c1=O	-4%	6%	-6%	2%	-3%	-12%
O=C(O)c1cc(-c2cccs2)nc2ccc(Br)cc12	.	1%	19µM*	.	-1%	3%
CC1CCCCN1c1nc(-c2ccncc2)nc2ccccc12 (stereo not given)	15%	-4%	0%	3%	-7%	-5%
COc1ccc(OCCn2c(C3CC(=O)N(c4ccc(F)cc4)C3)nc3ccccc32)cc1 (stereo not given)	-4%	.	-2%	.	.	.
CNc1ncnc2c1ncn2[C@H]1C[C@H](O)[C@@H](CO)O1	-2%	.	.	.	.	.
CC(=O)Nc1cccc(C(=O)/C=C/c2ccc(/C=C/C(=O)c3cccc(NC(C)=O)c3)cc2)c1	-68%	-31%	0%	1%	-17%	-34%
O=c1c2c(-c3ccccc3)csc2ncn1/N=C/c1c2ccccc2cc2ccccc12	-15%	-1%	-1%	18%	-17%	3%
CN(C)c1cccc(-c2csc(N3CCC(C(N)=O)CC3)n2)c1	.	.	.	.	9%	.
Cc1nn(C)c(C(=O)N2CCc3ccccc32)c1Br	-4%	-5%	0%	2%	-3%	2%
S=C(N/N=C/c1ccc(Br)cc1)N1CCCCC1	.	4µM*	27µM*	.	?	0.89µM*
Fc1cccc(-c2nnn3c2nc(Cl)c2ccccc23)c1	1%	-4%	1.7µM*	-7%	24%	-1%
SMILES	SMN2 splice enh	NPC1 prom act	FLuc counter	Luc counter	ELG1 genotox	Rab9 promoter act
CCOC(=O)c1ccc(NC(=O)CN2C(=O)CSCC2=O)cc1	-5%	1%	15µM*	-1%	6%	6%
COC(=O)c1ccc(/C=N/Nc2nc(C)c(C)s2)cc1	.	0.35µM*	1.1µM*	.	-7%	0.45µM*
CC(=O)Nc1ccc(-c2cn3cc(C)ccc3n2)cc1	4.5µM*	3.2µM*	1.9µM*	23%	?	1µM*
COc1ccc2cc(-c3ccccc3)ncc2c1	.	0.56µM*	0.54µM*	.	2.9µM*	0.45µM*
CC(C)c1ccc2oc(-c3ccc(N)cc3)nc2c1	.	0.56µM*	0.19µM*	.	?	0.56µM*
O=C1SC(SCc2ccccc2)=N/C1=C\c1ccc(C(=O)O)cc1	.	-2%	24µM*	-2%	0%	-3%
O=C(N/N=C/c1ccccc1OCc1ccccc1Cl)c1cccnc1	-21%	0%	24µM*	1%	5%	-5%
CCc1nnc(NC(=O)C2CCCCC2)s1	8%	11%	1%	7%	1%	19%
O=C(O)c1ccccc1C(=O)c1ccc(N2CCCC2)c([N+](=O)[O-])c1	-2%	10%	24µM*	3%	9%	24%
Cc1cc(C(=O)COC(=O)c2ccccc2O)c(C)n1CC1CCCO1 (stereo not given)	.	-27%	0.085µM*	.	-9%	-29%
CCOC(=O)c1sc2nc(NC(=O)C3CC3)sc2c1C	5%	?	-15%	1%	?	?
Cc1cc(C)c(NC(=O)Cn2c(=O)n(CCC(=O)NCc3ccccc3Cl)c(=O)c3sccc32)c(C)c1	0%	.	5%	.	.	.
CCCCC(NC(=O)Cc1c(C)c2cc3c4c(oc3cc2oc1=O)CCCC4)C(=O)O (stereo not given)	.	-1%	19µM*	.	2%	6%
CCOc1ccc(C(=O)/C=C/c2cn(CC(O)CN3CCc4ccccc43)c3ccccc23)cc1 (stereo not given)	-10%	.	-4%	.	.	.
CCOC(=O)c1ccc(N/N=C/c2cc(Br)cc([N+](=O)[O-])c2O)cc1	-69%	-3%	1.2µM*	?	-13%	0%
CCc1ccc(NC(=O)Cn2c(=O)n(CCc3ccccc3)c(=O)c3sc4ccccc4c32)cc1	9%	.	-1%	.	.	.
Cc1ccc2cc3c(N)nn(C(=O)c4cccc(F)c4)c3nc2c1	-9%	.	-3%	.	.	.
CCOC(=O)c1[nH]c2ccc(F)cc2c1NC(=O)c1cc(OC)c(OC)c(OC)c1	22µM*	0%	1%	2%	1%	8%
CS(=O)(=O)N1CCN(c2ccc(NC(=O)c3cccnc3Cl)cc2)CC1	20%	3%	-9%	-7%	7%	?
CCCN1CCC(=O)N([C@H](CSc2ccc(Br)cc2)c2ccccc2)CC1	.	22%	17µM*	.	12%	?
CS(=O)(=O)c1ccccc1COC(=O)Nc1ccc(Cl)cc1	-7%	19%	?	-5%	2%	15%
